# Assay results published in PubChem BioAssay (NCATS).
# Results filed as inconclusive are left out. A number with no mark means an inactive call. Calls of active or inactive are those of the source. Calls follow the shape of the dose curve; as a rule, active = well fitted curve in either direction with a large enough effect (not every such curve was filed as active); inconclusive = small, poorly fitted or top-dose-only effect, or another doubt; inactive = flat fitted curve, though single readings scatter.
# Molecular target: Mitogen-activated protein kinase 10 (Mus musculus) (UniProt Q61831)
# Assay: JNK3 AlphaScreen Assay (AID 530);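 also: kinase came from lysate of stimulated human HepG2 cells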
# Details: JNK3 lysate, c-Jun phosphorylation; series mostly up to 57.1 µM; activity change, negative = inhibition: at the top concentration
# Description: NIH Chemical Genomics Center [NCGC]
# NIH Molecular Libraries Screening Centers Network [MLSCN]
# The c-jun N-terminal kinase (JNK) family are serine/threonine protein kinases that phosphorylate c-jun, a component of the transcription factor […] (AP-1). JNK kinases are members of the mitogen-activated protein kinase family including the extracellular regulated kinases and p38 kinases. Three JNK genes (JNK 1, 2, and 3) have been identified in humans so far. JNK1 and JNK2 have a broad distribution and JNK3 is primarily found in neuronal tissues and cardiac myocytes.
# JNK3 has been under consideration as a target for the treatment of neurodegenerative disorders. […] JNK pathway is also involved in pathological process in a mouse model of Parkinson's disease (Xia et al., 2001).
# Given these potential tissue distributions and links to neuroprotection, JNK3 inhibitors should provide useful investigational tools to study the role of this kinase in several diseases including, arthritis, stroke, myocardial infarction, ischemic injury and Parkinson's disease.
# A homogeneous AlphaScreen is developed to measure the activity of JNK3. AlphaScreen is a two bead-based proximity-dependent chemical energy transfer luminescent assay platform. The phosphorylation of a biotinylated c-jun substrate by JNK3 can be detected with an antibody raised against phosphorylated c-jun. This process brings streptavidin donor beads and Protein-A acceptor beads to within a proximity range of <200 nm, and subsequently lead a chemical luminescent reaction upon exciting donor beads with 680 nm laser excitation light. Inhibition of JNK3 activity by small molecules and subsequent decrease in the antibody binding to biotinylated c-jun could attenuate or abolish this chemical luminescent reaction.
# Yang DD, Kuan CY, Whitmarsh AJ, Rincon M, Zheng TS, Davis RJ, Rakic P and Flavell RA (1997) Absence of excitotoxicity-induced apoptosis in the hippocampus of mice lacking the Jnk3 gene. Nature 389:865-870. [PMID: 9349820]
# Herdegen T, Claret FX, Kallunki T, Martin-Villalba A, Winter C, Hunter T, and Karin M (1998) Lasting N-terminal phosphorylation of c-Jun and activation of c-Jun N-terminal kinases after neuronal injury. J.Neurosci. 18:5124-5135. [PMID: 9651196]
# Xia XG, Harding T, Weller M, Bieneman A, Uney JB and Schulz JB (2001) Gene transfer of the JNK interacting protein-1 protects dopaminergic neurons in the MPTP model of Parkinson's disease. Proc.Natl.Acad.Sci.U.S.A. 98:10433-10438.
# NCGC Assay Protocol Summary:
# GST-cJun (1-79) (Stratagene, La Jolla CA, #205145) was biotnylated by PerkinElmer (PerkinElmer-BioSignalInc. Montreal, Canada) and was detectable by the streptavidin Donor beads. Anti-(phospho)cJun (Ser73) antibody was from UpState (Charlottesvilles, VA, #06-659). JNK3-containing lysates were generated from HepG2 cells and pre-activated by interleukin1-beta and tumor necrosis factor alpha. All reagents were stored at -20 C before using. Phosphorylated biotinylated-GST-cJun was recognized by Anti-(phospho)cJun (Ser73) antibody and this process brings acceptor and donor beads together. Therefore JNK3 phosphorylation of cJun can be measured by Alpha reading by EnVision (PerkinElmer, Boston, MA).
# The composition of kinase buffer was (in mM) 20 tris- HCl (pH 7.6) 10 MgCl2, 1 DTT, and 0.1 Na3VO4 and 0.01% Tween-20. Beads were diluted in detection buffer containing (in mM) 20 tris-HCl (pH 7.7), 20 NaCl and 80 EDTA and 0.3% BSA. The assay was performed at room temperature. All compounds were screened as titrations from 0.6 nM to 46 uM final concentration. The assay was performed in 1536-well format (white solid bottom and untreated) as follows:
# Sequence,Parameter,Value,Description
# 1,Reagent,3 uL,Biotin-GST-cJun, Anti-(phospho)cJun and pre-activated JNK3-containing lysates
# 2,Compound,23 nL,Final concentration was 0.6nM to 46uM
# 3,Time,15 minutes,Room Temperature
# 4,Reagent,1 uL,ATP final concentration 10uM
# 6,Reagent,0.5 uL,2ng/well bead mixture
# […]
# % is scaled to controls: 0 for no effect and ±100 for the full control effect.
Structure (SMILES),"activity change, negative = inhibition [%]",outcome
Cc1nc(NCc2ccccc2)c2nc(-c3ccccc3)n(CCN3CCCC3)c2n1,-9.56,–
CCN(CC)CCCCn1c(-c2ccccc2)nc2c(N3CCOCC3)nc(C)nc21,1.59,–
c1ncc(-c2ccoc2)c(NC2CC2)n1,3.06,–
CNc1ncncc1-c1ccccc1OC,-2.51,–
Cc1cccc(CNc2ccnc(-c3cccnc3)n2)c1,-5.11,–
O=c1c(-c2ccc(F)c(F)c2)nc2cncnc2n1C1CC1,-2.48,–
CCCCNc1nc(C)nc2c1nc(-c1ccccc1)n2CCCN(C)C,-0.0444,–
CN1CCN(c2ncc3nc(-c4cc(F)cc(F)c4)c(=O)n(C4CC4)c3n2)CC1,-0.258,–
CS(=O)(=O)N1CCC[C@@]2(CCN(c3ccccn3)C2)C1,-1.25,–
COCCn1c(=O)c(CCc2ccccc2)nc2cnc(N3CCN(C)CC3)nc21,-7.1,–
COc1ccc(C(=O)N2CCC[C@@]3(CCN(C(=O)Nc4ccccc4)C3)C2)cc1,0.992,–
CN1CCN(c2nc(-c3ccccc3C(F)(F)F)nc3ccccc23)CC1,-0.743,–
O=c1c(-c2cc(F)cc(F)c2)nc2cnc(N3CCNCC3)nc2n1C1CC1,15.2,–
O=C(c1cccc(F)c1)N1CCC2(CC1)CCN(c1ccccc1)CC2,-10,–
CCCn1c(C)nc2c(NCCN3CCCCC3)nc(C)nc21,2.07,–
O=C(c1ccco1)N1CCC[C@@]2(CCN(Cc3ccccc3)C2)C1,6.63,–
CN1CCN(c2ncc3nc(-c4ccccc4)c(=O)n(CCc4ccccc4)c3n2)CC1,26.1,–
CN(C)c1ncc2ncc(=O)n(Cc3ccc(F)cc3)c2n1,17.5,–
CC(C)NC(=O)N1CCC2(CC1)CCN(C(=O)c1csnn1)CC2,0.324,–
COc1ccc(CNc2cc(-c3ccccc3Cl)ncn2)c(OC)c1,5.11,–

Structure (SMILES),"activity change, negative = inhibition [%]",outcome
O=C(Oc1ccccc1)N1CCC[C@@]2(CCN(c3ncccn3)C2)C1,-9.73,–
Oc1ccc(/C=C\c2cc(O)cc(O)c2)cc1,–,inactive
COCCn1c(=O)cnc2cnc(Nc3ccccc3)nc21,-16.3,–
CN(C)c1ncc2nc(-c3cccs3)c(=O)n(C[C@H]3CCCO3)c2n1,16.8,–
COCCn1c(=O)c(CCc2ccccc2)nc2cnc(OC)nc21,4.11,–
N#CCCn1c(=O)cnc2cnc(N3CCOCC3)nc21,-3.49,–
O=C(Nc1cccc(F)c1)N1CC2(CCN(S(=O)(=O)c3ccccc3)CC2)C1,-1.53,–
CCCn1c(C)nc2c(N3CCCN(Cc4ccccc4)CC3)nc(C)nc21,-1.36,–
Cn1c(=O)c(CCc2ccccc2)nc2cnc(OCc3ccccc3)nc21,9.41,–
COCCn1c(=O)cnc2cnc(Nc3cccc(OC)c3)nc21,-25,–
O=c1cnc2cncnc2n1Cc1ccccc1Cl,-7.22,–
COc1ccc(NC(=O)N2CCCC3(CCNCC3)C2)cc1,2.1,–
CN(C)c1ccc(-c2ccc3ncnc(N(C)C)c3c2)cc1,-21,–
O=c1c(-c2ccc(F)cc2)nc2cnc(N3CCNCC3)nc2n1C1CC1,7.26,–
COc1ccc(Oc2ncc3nc(-c4ccc(OC)cc4)c(=O)n(Cc4cccs4)c3n2)cc1,10.1,–
O=C(c1cnccn1)N1CCC[C@@]2(CCN(c3ccccc3)C2)C1,-5.64,–
COCCNc1ncnc2ccc(-c3ccccc3C)cc12,-12.3,–
O=C(c1cc(C(F)(F)F)cc(C(F)(F)F)c1)N1CCC2(CC1)CCN(c1ccccn1)CC2,-4.37,–
CCCn1c(-c2ccc(F)cc2)nc2c(NCCN3CCOCC3)nc(C)nc21,12.9,–
COc1ccc(NC(=O)N2CC3(CCN(C(=O)c4cccn4C)CC3)C2)cc1,-3.26,–
